Source: PubChem BioAssay AID1030 (National Center for Advancing Translational Sciences (NCATS), 2008)
Screen size: about 220,000 compounds; about 16,000 (7.3%) were called active. Roughly 25% stayed inconclusive and do not appear here. Calls follow the shape of the dose curve; as a rule, active = well fitted inhibition curve with a large enough effect (not every such curve was filed as active); inconclusive = small, poorly fitted or top-dose-only effect, or another doubt; inactive = no such curve, though single readings can be large or run the other way. This excerpt belongs to a sample that is enriched for actives.
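For activity, negative = inhibition in this document: plate controls were no enzyme wells and a reference inhibitor.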
Potency is read from the fitted curve at half-maximal effect.

Each molecule was assayed against Aldehyde dehydrogenase 1A1 (Homo sapiens) (UniProt P00352) (assay: qHTS Assay for Inhibitors of Aldehyde Dehydrogenase 1 (ALDH1A1)). Conditions: Purified ALDH1A1, NADH fluorescence, propionaldehyde substrate; series mostly up to 75.3 µM; activity, negative = inhibition: at the top concentration.
Sequence of Aldehyde dehydrogenase 1A1 (Homo sapiens) (P00352 whole entry, looked up): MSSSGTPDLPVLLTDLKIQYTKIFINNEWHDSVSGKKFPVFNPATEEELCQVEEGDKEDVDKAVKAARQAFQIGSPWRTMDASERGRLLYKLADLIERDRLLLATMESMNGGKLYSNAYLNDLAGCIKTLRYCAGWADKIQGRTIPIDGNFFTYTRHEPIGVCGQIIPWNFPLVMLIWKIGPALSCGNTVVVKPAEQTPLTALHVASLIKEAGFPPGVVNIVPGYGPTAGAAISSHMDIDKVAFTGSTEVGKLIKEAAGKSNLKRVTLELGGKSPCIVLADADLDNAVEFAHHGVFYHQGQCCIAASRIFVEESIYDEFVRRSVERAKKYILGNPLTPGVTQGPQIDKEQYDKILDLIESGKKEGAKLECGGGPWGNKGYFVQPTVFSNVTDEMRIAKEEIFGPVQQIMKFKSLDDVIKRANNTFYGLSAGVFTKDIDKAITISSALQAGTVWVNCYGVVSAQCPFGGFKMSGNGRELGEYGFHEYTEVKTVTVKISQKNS
With `[O-][n+]1onc2c1CCc1[nH]c(-c3ccccc3)nc1-2` the “activity, negative = inhibition” value was 16.4% (inactive).
`O=C1CCC(CCC(=O)N2CCCC(C(=O)c3ccc(Cl)cc3)C2)=NN1` (stereo not given) was tested, and the “activity, negative = inhibition” value was 17.7% (inactive).
`CN(NC(=O)C1CC(=O)N(c2ccccc2)C1)C1=NS(=O)(=O)c2ccccc21` (stereo not given) was tested, and the “activity, negative = inhibition” value was 21.9% (inactive).
`CC(=O)c1ccc(N2CCN(S(=O)(=O)c3c(C)[nH]c(=O)[nH]c3=O)CC2)cc1` was tested, and the “activity, negative = inhibition” value was 15.3% (inactive).
For `O=C(CCCN1C(=O)CCC1=O)Nc1ccc(Cl)c(C(F)(F)F)c1`, the “activity, negative = inhibition” value was -6.6% (inactive).
With `CCOC(=O)CSC1=N/C(=C/c2ccc(-n3cncn3)cc2)C(=O)N1C(C)=O` the “activity, negative = inhibition” value was 7.89% (inactive).
In the case of `CCCCn1c(=O)c(C(C)=O)c(O)c2ccccc21`, the “activity, negative = inhibition” value is reported as 3.26% (inactive).
In the case of `Cc1cccc(C(=O)Nc2ccccc2N2CCN(c3ccc(F)cc3)CC2)c1`, the “activity, negative = inhibition” value is reported as -8.56% (inactive).
`C=CCN1C2CCCC1CC(NC(=S)Nc1cccc(OC)c1)C2` (stereo not given) was tested, and the “activity, negative = inhibition” value was -11.8% (inactive).
In the case of `CCOc1cccc(/C=N/NC(=S)NCCN2CCOCC2)c1O`, the “activity, negative = inhibition” value is reported as -10.2% (inactive).
For `CCOc1ccc(C(CC(=O)O)NC(=O)C23CC4CC(CC(C4)C2)C3)cc1OC` (stereo not given), the “activity, negative = inhibition” value was 3.06% (inactive).
For `Cc1c(CCO)sc[n+]1CC(=O)OC12CC3CC(CC(C3)C1)C2`, the “activity, negative = inhibition” value was 5.18% (inactive).
With `O=C(CCCNS(=O)(=O)c1cccc2nsnc12)NCCN1CCN(c2ccccc2F)CC1` the “activity, negative = inhibition” value was -3.87% (inactive).
`CC(C)OCCCNC(=S)N1CCC(C(=O)c2ccc3c(c2)OCCO3)CC1` was tested, and the “activity, negative = inhibition” value was -11.4% (inactive).
`CCC(C)(C)C1CCC(=NNC(=O)c2ccc(Br)o2)CC1` (stereo not given) was tested, and the “activity, negative = inhibition” value was -10.7% (inactive).
For `CCCCC(=O)NCc1ccc(F)cc1`, the “activity, negative = inhibition” value was 14.5% (inactive).
With `Cc1cccn2c(CN(C)C3CCCc4ccccc43)c(C(=O)N3CCOCC3)nc12` (stereo not given) the “activity, negative = inhibition” value was -12.9% (inactive).
In the case of `COc1ccc(-c2nnn(Cc3nc(N)nc(N4CCCCC4)n3)n2)cc1`, the Potency is reported as 0.562 µM (active).
`O=C(CSc1nnc(-c2ccco2)n1Cc1ccccc1)NC(=O)NCc1ccco1` was tested, and the Potency was 15.8 µM (active).
With `Cc1ccc(COc2ccc(C(=O)NN)cc2)cc1` the Potency was 1 µM (active).
In the case of `COc1ccccc1C(c1nnnn1C(C)(C)C)N1CCN(Cc2ccccc2)CC1` (stereo not given), the Potency is reported as 20 µM (active).
In the case of `Cn1c(/C(C#N)=C2/CCCCCN2)nc2ccccc21`, the Potency is reported as 17.8 µM (active).
For `O=C(CCc1ccccc1)NNc1ccc(F)cc1`, the “activity, negative = inhibition” value was -1.27% (inactive).
`CC(C)c1nc(CNC(=O)CC2C(=O)NCCN2Cc2ccoc2)cs1` (stereo not given) was tested, and the “activity, negative = inhibition” value was -6.59% (inactive).
With `O=C(NC(=O)N1CCOCC1)c1ccccc1` the “activity, negative = inhibition” value was -6.7% (inactive).
For `CCOCCCn1c(NN)nc2ccccc2c1=O`, the “activity, negative = inhibition” value was 0.593% (inactive).
In the case of `COc1ccccc1-c1noc(CSc2nc(C)cc(=O)[nH]2)n1`, the “activity, negative = inhibition” value is reported as 3.99% (inactive).
In the case of `O=C(N/N=C/c1ccco1)c1ccc(C(=O)N/N=C/c2ccco2)o1`, the “activity, negative = inhibition” value is reported as -3.13% (inactive).
In the case of `COC(=O)CNC(=O)c1ccc2c(c1)S(=O)(=O)c1ccccc1C2=O`, the Potency is reported as 11.2 µM (active).
In the case of `CC1(C)C2CCC1(C)C(OC(=O)c1ccc(O)cc1)C2` (stereo not given), the “activity, negative = inhibition” value is reported as -5.65% (inactive).
